The values that follow come from paper PMC7862700, “An all-to-all approach to the identification of sequence-specific readers for epigenetic DNA modifications on cytosine”.

Holding throughout (test): DAPPL (digital affinity profiling via proximity ligation, sequencing); 10 mM Tris-HCl pH 7.5, 50 mM NaCl, 1 mM DTT, 4% glycerol, room temperature, 30 min; GST-TFs on glutathione beads, 16-mer random dsDNA library, 0.1% formaldehyde crosslink after washing; high values mean tight binding
Experiment [1] deals with T1, ELK3 (Homo sapiens, UniProt P41970 1-407).
T1 sequence: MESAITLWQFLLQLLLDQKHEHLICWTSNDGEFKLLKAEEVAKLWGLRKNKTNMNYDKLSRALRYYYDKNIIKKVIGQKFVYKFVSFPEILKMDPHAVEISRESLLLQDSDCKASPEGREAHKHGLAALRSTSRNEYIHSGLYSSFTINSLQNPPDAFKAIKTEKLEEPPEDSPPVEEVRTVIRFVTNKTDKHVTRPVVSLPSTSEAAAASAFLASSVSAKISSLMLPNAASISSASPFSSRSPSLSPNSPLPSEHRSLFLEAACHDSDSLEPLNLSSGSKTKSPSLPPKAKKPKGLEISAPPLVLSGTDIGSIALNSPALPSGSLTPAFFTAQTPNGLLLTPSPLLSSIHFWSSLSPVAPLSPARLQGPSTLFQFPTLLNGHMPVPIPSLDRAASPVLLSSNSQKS
The settings on record: protein: recombinant; tags: N-terminal GST; dsDNA, one strand shown. Put shortly: (§1)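 Yeast served to express human transcription factors as GST fusions, which were then captured on glutathione beads and labelled with DNA barcodes. Pooled with a tag-only sample, they were incubated with 200 nmole of a 16-mer random double-stranded DNA library for 30 min at room temperature in Tris/NaCl/DTT/glycerol buffer, washed, crosslinked with 0.1% formaldehyde, ligated by proximity, amplified by PCR and sequenced. Dividing each hexamer's read frequency for a factor by its frequency for the tag-only sample gives the binding signal.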

Experiment [2] concerns the target HSF1 (Homo sapiens, UniProt Q00613 1-529). The settings on record: protein: recombinant; tags: N-terminal GST; chain copies: 3; dsDNA, one strand shown. Put shortly:
as §1

Experiment [3] deals with T2, SPIC (Homo sapiens, UniProt Q8N5J4 1-248).
T2 sequence: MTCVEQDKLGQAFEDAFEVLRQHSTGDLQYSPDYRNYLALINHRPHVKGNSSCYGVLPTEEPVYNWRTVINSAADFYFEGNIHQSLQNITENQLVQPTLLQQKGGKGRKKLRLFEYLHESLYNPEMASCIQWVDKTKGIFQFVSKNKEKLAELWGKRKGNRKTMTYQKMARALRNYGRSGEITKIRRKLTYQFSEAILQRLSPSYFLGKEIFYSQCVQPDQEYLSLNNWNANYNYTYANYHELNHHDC
To be noted: protein: recombinant; tags: N-terminal GST; dsDNA, one strand shown. Put shortly: as §1

For experiment [4], the target named is CRX (Homo sapiens, UniProt O43186 1-299). To be noted: protein: recombinant; tags: N-terminal GST; dsDNA, one strand shown. The method, boiled down:
as §1

The target of experiment [5] is T3, SPDEF (Homo sapiens, UniProt O95238 1-335).
T3 sequence: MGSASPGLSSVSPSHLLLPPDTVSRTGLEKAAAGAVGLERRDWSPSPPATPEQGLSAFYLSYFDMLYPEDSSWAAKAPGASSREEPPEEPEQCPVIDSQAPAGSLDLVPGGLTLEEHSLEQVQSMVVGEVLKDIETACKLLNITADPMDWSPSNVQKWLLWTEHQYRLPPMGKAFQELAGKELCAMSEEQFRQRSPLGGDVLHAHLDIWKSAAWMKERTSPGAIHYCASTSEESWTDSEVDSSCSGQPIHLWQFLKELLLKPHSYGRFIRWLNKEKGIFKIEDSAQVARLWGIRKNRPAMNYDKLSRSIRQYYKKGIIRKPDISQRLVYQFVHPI
To be noted: protein: recombinant; tags: N-terminal GST; dsDNA, one strand shown. Put shortly: as §1

For experiment [6], the target named is T4, ELF5 (Homo sapiens, UniProt Q9UKW6-2 1-255).
T4 sequence: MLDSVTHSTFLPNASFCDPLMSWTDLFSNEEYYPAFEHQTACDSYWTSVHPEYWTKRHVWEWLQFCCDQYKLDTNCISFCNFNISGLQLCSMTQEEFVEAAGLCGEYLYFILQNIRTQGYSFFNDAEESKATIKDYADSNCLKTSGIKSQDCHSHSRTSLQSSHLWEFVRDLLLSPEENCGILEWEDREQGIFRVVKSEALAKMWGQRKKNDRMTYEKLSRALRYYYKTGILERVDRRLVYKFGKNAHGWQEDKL
To be noted: protein: recombinant; tags: N-terminal GST; dsDNA, one strand shown. Put shortly: as §1

CRX, sequence (O43186 whole entry): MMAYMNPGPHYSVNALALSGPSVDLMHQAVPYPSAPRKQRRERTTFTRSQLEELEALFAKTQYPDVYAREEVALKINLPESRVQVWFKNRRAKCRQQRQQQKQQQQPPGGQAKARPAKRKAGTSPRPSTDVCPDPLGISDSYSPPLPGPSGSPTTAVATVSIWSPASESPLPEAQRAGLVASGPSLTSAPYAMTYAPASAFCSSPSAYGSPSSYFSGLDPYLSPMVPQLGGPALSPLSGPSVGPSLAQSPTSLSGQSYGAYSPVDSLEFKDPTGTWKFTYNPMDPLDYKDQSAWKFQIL
HSF1, sequence (Q00613 whole entry): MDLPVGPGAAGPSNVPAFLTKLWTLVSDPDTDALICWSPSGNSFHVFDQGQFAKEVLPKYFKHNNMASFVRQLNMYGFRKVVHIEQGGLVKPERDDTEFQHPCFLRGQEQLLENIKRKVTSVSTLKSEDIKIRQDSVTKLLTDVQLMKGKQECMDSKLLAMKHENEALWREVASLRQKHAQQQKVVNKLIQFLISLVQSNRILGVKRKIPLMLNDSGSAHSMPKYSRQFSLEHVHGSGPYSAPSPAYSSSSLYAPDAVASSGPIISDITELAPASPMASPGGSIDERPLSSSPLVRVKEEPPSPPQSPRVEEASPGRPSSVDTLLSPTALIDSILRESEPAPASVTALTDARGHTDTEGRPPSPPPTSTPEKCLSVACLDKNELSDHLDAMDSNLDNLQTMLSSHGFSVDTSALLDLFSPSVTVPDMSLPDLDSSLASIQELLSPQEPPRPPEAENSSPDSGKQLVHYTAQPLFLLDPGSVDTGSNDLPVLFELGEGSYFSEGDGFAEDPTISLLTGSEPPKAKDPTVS

As to AGCGAT, the binding signal in experiment [1] was 1.23 fold enrichment (6-mer frequency, TF over GST control); in experiment [2] it was 1.1 fold enrichment (6-mer frequency, TF over GST control); in experiment [3], 1.11 fold enrichment (6-mer frequency, TF over GST control); in experiment [4], 1.29 fold enrichment (6-mer frequency, TF over GST control); in experiment [5], 1.08 fold enrichment (6-mer frequency, TF over GST control).

Consider CGAACG, for which the binding signal in experiment [2] is 1.2 fold enrichment (6-mer frequency, TF over GST control); in experiment [3], 1.11 fold enrichment (6-mer frequency, TF over GST control).

Regarding TAGTAG, the binding signal in experiment [2] was 1.2 fold enrichment (6-mer frequency, TF over GST control); in experiment [3], 1.02 fold enrichment (6-mer frequency, TF over GST control); in experiment [4] it was 1.25 fold enrichment (6-mer frequency, TF over GST control); in experiment [5], 1.02 fold enrichment (6-mer frequency, TF over GST control).

Regarding CGAAGG, the binding signal in experiment [2] is 1.31 fold enrichment (6-mer frequency, TF over GST control); in experiment [3] it was 1.08 fold enrichment (6-mer frequency, TF over GST control).

In the case of TGGCGA, the binding signal in experiment [2] is 1.03 fold enrichment (6-mer frequency, TF over GST control); in experiment [3], 1.08 fold enrichment (6-mer frequency, TF over GST control).

As for ACTGGA, the binding signal in experiment [1] was 1.01 fold enrichment (6-mer frequency, TF over GST control); in experiment [2], 1.56 fold enrichment (6-mer frequency, TF over GST control); in experiment [3], 1.16 fold enrichment (6-mer frequency, TF over GST control); in experiment [4] it was 1.19 fold enrichment (6-mer frequency, TF over GST control); in experiment [5], 1.02 fold enrichment (6-mer frequency, TF over GST control).

With CTAGCG, the binding signal was 1.3 fold enrichment (6-mer frequency, TF over GST control) in experiment [2]; 1.03 fold enrichment (6-mer frequency, TF over GST control) in experiment [3]; 1.06 fold enrichment (6-mer frequency, TF over GST control) in experiment [4]; 1.1 fold enrichment (6-mer frequency, TF over GST control) in experiment [5]; 1.07 fold enrichment (6-mer frequency, TF over GST control) in experiment [6].

Consider ATCAAA, for which the binding signal in experiment [1] is 1.08 fold enrichment (6-mer frequency, TF over GST control); in experiment [2], 1.1 fold enrichment (6-mer frequency, TF over GST control); in experiment [4] it was 1.31 fold enrichment (6-mer frequency, TF over GST control); in experiment [5] it was 1.06 fold enrichment (6-mer frequency, TF over GST control); in experiment [6], 1.02 fold enrichment (6-mer frequency, TF over GST control).

With CGACTG, the binding signal in experiment [1] is 1.02 fold enrichment (6-mer frequency, TF over GST control); in experiment [2], 1.02 fold enrichment (6-mer frequency, TF over GST control); in experiment [3], 1 fold enrichment (6-mer frequency, TF over GST control); in experiment [5] it was 1.06 fold enrichment (6-mer frequency, TF over GST control); in experiment [6] it was 1.04 fold enrichment (6-mer frequency, TF over GST control).

Consider GCGTCT, for which the binding signal in experiment [1] is 1.13 fold enrichment (6-mer frequency, TF over GST control); in experiment [2], 1.01 fold enrichment (6-mer frequency, TF over GST control); in experiment [3] it was 1.11 fold enrichment (6-mer frequency, TF over GST control); in experiment [6], 1.08 fold enrichment (6-mer frequency, TF over GST control).

For CCCAAA, the binding signal is 1.1 fold enrichment (6-mer frequency, TF over GST control) in experiment [1]; 1.13 fold enrichment (6-mer frequency, TF over GST control) in experiment [2]; 1.04 fold enrichment (6-mer frequency, TF over GST control) in experiment [3]; 1.13 fold enrichment (6-mer frequency, TF over GST control) in experiment [4]; 1.06 fold enrichment (6-mer frequency, TF over GST control) in experiment [5]; 1.06 fold enrichment (6-mer frequency, TF over GST control) in experiment [6].

On to TAGGAT, for which the binding signal in experiment [1] was 1.03 fold enrichment (6-mer frequency, TF over GST control); in experiment [2], 1.35 fold enrichment (6-mer frequency, TF over GST control); in experiment [3], 1.06 fold enrichment (6-mer frequency, TF over GST control); in experiment [4] it was 1.81 fold enrichment (6-mer frequency, TF over GST control); in experiment [5], 1.22 fold enrichment (6-mer frequency, TF over GST control); in experiment [6], 1.06 fold enrichment (6-mer frequency, TF over GST control).
